What was measured:
Assay in all cases: log2 ratio of Biotin-Ahx-Ub-VS probe labelling (fragment/DMSO); higher = less target engagement (more negative = stronger competition), active = hit call of the paper (q ≤ 0.05, log2 ratio ≤ -1)
Settings in all cases: compound concentration: 200 uM; treatment time: 3 h
[1] = target: USP9X (UniProt Q93008)
How it was run: (§1)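 Labelled DUBs from HEK293T lysate were NeutrAvidin-enriched, digested with LysC and trypsin, and run by diaPASEF LC-MS/MS. Before that, each 495 µg sample in Tris/CHAPS/IGEPAL buffer with protease inhibitors was treated in triplicate with fragment at 200 µM or vehicle for 3 h, then with Biotin-Ahx-Ub-VS at 0.5 µM final for 1 h. Values are average log2 ratios of fragment over vehicle by unpaired t-test, based on global-median-normalised Spectronaut label-free quantities from proteins with ≥2 unique peptides.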

[2] = target: UniProt O00487
How it was run: as §1

[3] = target: UniProt O00507
How it was run: as §1

[4] = target: UniProt P51784
How it was run: as §1

[5] = target: T1, UniProt Q5T2D3
T1 sequence (whole entry): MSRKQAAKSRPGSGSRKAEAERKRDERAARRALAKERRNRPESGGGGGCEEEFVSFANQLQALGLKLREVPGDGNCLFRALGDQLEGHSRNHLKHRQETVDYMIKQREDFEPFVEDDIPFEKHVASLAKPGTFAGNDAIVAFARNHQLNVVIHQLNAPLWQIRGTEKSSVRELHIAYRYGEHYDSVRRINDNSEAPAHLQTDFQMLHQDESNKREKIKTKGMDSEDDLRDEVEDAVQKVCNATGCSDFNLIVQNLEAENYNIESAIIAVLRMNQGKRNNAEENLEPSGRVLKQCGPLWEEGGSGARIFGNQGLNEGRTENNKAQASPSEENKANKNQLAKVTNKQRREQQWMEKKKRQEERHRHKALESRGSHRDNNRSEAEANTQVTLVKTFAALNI
How it was run: as §1

[6] = target: T2, UniProt Q8TE49
T2 sequence (whole entry): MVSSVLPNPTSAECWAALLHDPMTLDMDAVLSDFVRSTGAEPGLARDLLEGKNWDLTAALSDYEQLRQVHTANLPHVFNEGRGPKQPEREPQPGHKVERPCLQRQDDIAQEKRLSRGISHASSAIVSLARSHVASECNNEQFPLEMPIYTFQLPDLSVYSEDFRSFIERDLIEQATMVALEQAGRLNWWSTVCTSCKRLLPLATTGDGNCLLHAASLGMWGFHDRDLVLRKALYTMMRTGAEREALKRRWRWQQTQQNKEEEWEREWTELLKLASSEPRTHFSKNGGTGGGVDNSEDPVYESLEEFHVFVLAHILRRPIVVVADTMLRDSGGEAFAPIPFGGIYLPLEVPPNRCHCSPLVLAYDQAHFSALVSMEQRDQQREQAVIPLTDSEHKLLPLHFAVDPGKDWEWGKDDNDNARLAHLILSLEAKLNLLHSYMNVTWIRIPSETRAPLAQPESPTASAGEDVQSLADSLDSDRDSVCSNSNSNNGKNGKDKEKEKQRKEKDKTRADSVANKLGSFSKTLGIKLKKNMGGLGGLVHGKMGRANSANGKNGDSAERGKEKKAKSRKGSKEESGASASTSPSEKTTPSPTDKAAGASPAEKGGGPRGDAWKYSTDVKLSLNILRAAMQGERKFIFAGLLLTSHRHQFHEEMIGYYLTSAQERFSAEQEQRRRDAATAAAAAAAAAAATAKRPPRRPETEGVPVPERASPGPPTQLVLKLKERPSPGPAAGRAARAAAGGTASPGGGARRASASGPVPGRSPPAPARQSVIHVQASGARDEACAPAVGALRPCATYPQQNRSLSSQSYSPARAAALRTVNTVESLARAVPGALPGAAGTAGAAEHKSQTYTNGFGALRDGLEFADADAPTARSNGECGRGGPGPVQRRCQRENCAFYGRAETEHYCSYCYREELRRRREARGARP
How it was run: as §1

[7] = target: T3, UniProt Q9P2H5
T3 sequence (whole entry): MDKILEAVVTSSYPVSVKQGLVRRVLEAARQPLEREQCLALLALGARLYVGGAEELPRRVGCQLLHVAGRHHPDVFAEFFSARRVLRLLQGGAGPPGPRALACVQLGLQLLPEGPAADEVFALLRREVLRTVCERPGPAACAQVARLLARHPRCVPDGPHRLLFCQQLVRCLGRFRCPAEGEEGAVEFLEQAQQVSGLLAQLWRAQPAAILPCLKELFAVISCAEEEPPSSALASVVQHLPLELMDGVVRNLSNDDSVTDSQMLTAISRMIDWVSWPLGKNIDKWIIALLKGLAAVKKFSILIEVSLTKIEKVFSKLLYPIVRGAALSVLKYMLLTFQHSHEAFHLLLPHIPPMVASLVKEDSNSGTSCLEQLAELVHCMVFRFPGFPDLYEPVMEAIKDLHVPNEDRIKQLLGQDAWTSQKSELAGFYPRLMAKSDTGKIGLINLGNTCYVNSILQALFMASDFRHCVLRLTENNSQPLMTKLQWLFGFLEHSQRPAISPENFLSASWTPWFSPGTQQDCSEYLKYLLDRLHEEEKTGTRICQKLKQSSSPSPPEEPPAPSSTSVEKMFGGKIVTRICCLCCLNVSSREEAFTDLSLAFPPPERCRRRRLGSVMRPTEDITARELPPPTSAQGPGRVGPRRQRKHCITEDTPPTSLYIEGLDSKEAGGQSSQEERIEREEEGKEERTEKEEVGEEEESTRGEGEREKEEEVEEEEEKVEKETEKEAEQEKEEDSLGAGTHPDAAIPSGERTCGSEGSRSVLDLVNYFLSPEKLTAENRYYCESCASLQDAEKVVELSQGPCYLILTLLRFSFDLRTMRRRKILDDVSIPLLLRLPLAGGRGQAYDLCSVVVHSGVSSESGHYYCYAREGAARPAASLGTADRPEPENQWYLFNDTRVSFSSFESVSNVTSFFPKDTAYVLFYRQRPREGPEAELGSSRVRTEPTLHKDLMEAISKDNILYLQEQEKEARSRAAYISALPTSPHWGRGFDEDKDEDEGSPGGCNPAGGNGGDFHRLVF
How it was run: as §1

[8] = target: T4, UniProt Q9UGI0
T4 sequence (whole entry): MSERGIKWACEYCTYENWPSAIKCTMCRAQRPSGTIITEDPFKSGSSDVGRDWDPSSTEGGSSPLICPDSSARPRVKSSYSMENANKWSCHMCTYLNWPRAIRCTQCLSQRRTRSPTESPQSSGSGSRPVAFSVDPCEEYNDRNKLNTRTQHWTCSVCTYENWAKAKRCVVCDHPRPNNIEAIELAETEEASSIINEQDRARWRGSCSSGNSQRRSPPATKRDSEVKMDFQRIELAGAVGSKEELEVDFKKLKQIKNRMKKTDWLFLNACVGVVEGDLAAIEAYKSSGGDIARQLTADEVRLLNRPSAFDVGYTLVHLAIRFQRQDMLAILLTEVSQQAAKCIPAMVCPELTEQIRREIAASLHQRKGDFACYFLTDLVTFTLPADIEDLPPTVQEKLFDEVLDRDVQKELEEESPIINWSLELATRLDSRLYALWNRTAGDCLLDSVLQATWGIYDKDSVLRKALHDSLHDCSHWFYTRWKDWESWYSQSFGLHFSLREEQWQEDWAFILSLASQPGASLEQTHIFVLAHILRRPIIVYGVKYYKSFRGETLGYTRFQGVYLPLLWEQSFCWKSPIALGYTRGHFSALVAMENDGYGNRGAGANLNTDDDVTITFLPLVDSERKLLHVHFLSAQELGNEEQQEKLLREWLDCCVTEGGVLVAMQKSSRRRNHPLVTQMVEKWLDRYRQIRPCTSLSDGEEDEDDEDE
How it was run: as §1

[9] = target: T5, YOD1 (UniProt Q5VVQ6)
T5 sequence (whole entry): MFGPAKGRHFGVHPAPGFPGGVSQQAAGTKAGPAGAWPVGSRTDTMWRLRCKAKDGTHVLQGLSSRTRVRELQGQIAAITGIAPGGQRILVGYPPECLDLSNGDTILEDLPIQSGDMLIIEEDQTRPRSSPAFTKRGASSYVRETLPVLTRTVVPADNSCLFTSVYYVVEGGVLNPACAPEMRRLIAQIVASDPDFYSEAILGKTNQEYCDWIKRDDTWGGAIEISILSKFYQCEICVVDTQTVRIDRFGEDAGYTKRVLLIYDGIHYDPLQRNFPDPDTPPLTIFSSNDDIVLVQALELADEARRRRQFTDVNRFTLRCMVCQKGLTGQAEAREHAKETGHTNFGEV
How it was run: as §1

Measured: log2 ratio of Biotin-Ahx-Ub-VS probe labelling

Sequence of UniProt O00487 (O00487 whole entry): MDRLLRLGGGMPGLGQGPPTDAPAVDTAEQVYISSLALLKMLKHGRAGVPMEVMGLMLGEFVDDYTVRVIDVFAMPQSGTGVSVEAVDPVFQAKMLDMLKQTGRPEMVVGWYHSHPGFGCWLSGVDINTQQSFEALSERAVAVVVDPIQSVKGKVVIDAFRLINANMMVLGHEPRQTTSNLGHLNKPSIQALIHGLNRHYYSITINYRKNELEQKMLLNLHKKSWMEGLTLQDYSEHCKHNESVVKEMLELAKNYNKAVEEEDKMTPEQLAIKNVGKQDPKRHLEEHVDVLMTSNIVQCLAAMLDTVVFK
Sequence of USP9X (Q93008 whole entry, the tested form may be a part): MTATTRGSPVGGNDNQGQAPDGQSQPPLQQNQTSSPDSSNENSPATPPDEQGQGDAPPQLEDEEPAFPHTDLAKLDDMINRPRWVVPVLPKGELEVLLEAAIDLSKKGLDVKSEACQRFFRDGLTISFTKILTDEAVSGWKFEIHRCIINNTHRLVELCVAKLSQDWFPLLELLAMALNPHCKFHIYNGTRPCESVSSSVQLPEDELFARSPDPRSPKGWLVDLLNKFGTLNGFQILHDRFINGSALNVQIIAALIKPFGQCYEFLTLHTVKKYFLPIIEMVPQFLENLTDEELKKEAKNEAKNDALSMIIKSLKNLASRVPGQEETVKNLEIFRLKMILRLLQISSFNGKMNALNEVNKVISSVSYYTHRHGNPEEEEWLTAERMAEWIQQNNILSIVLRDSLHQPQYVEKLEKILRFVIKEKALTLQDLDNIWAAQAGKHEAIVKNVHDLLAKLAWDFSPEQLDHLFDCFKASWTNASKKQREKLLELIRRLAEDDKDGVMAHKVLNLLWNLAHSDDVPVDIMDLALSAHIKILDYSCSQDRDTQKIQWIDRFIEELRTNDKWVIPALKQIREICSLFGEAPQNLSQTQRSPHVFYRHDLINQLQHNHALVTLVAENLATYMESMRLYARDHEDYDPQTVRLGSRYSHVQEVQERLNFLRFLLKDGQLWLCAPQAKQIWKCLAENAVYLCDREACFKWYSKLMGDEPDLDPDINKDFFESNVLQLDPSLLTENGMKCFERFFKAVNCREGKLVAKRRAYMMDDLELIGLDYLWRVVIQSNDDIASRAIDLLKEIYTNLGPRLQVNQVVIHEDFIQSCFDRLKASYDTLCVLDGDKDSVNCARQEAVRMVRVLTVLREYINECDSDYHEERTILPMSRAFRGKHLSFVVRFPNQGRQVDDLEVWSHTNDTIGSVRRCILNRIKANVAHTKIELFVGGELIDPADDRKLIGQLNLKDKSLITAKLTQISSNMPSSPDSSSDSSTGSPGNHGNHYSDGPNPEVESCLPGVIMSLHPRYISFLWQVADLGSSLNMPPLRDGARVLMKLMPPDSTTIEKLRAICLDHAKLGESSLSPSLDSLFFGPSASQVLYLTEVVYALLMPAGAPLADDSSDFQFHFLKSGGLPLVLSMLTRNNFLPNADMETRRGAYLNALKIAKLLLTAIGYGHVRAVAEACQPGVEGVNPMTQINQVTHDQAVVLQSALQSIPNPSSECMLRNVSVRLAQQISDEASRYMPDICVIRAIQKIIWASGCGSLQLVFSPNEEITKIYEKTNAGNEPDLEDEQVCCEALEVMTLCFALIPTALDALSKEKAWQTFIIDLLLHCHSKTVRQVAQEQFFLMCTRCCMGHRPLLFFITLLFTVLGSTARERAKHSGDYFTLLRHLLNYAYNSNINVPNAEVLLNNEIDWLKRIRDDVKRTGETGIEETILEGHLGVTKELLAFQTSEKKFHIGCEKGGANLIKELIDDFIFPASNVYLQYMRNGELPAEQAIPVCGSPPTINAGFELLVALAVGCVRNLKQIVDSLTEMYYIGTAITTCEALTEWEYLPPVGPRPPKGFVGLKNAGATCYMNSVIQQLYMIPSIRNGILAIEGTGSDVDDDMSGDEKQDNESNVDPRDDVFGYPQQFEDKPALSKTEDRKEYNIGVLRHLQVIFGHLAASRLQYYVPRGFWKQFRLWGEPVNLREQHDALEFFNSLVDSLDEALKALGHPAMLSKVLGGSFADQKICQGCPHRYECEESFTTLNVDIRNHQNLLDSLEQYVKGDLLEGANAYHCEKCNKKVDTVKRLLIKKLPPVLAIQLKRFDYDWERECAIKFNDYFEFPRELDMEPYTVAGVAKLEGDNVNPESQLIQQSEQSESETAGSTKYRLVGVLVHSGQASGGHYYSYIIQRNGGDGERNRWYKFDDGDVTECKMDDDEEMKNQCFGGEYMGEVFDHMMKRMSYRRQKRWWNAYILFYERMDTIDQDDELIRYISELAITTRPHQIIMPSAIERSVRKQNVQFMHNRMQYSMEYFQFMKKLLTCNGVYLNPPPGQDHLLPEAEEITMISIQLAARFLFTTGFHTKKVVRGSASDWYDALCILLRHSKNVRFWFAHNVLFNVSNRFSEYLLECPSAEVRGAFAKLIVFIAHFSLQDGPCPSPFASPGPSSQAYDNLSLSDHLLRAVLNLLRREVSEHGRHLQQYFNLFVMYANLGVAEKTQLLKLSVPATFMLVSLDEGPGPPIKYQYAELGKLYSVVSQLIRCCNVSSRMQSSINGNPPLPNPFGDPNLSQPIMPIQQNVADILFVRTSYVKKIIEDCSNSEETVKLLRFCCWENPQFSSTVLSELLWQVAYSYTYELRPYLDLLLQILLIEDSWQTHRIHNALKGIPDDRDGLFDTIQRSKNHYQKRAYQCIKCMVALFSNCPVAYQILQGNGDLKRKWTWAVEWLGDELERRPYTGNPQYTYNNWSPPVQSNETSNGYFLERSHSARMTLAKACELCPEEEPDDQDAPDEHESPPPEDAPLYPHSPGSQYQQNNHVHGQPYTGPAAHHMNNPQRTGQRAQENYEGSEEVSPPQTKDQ
Sequence of UniProt P51784 (P51784 whole entry): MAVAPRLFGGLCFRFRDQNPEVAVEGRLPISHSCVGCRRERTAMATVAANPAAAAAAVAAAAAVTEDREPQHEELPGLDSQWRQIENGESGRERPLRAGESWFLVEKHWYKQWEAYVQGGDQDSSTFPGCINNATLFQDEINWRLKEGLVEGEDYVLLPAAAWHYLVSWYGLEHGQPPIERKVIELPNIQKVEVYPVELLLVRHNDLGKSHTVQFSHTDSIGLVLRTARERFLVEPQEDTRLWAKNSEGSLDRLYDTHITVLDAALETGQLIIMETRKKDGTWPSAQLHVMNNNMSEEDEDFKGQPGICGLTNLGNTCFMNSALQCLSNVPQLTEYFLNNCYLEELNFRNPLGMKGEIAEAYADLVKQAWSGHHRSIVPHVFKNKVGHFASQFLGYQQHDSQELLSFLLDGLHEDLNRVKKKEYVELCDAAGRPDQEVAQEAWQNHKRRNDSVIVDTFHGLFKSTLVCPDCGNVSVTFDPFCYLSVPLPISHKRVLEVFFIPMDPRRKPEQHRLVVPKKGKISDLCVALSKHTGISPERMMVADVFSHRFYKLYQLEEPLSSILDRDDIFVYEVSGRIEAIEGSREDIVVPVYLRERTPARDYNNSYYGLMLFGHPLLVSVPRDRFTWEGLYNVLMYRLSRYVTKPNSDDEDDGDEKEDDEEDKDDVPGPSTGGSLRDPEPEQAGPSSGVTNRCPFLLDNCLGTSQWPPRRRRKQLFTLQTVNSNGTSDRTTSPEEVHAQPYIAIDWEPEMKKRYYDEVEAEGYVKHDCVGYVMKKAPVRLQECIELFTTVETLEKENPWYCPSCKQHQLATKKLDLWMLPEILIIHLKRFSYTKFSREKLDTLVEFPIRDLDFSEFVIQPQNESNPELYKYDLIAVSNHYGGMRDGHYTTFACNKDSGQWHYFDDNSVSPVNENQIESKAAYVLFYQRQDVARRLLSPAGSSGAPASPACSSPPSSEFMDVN

COCC[C@@H](NC(=O)CCl)c1ccccc1
inactive: [1] -0.0244 | [2] -0.0153 | [3] -0.0256 | [4] 0.0932 | [5] -0.0591 | [6] -0.208 | [7] -0.159 | [8] -0.681 | [9] 0.231

Reference: the supplement of paper PMC11732987, “Enantioselective OTUD7B fragment discovery through chemoproteomics screening and high-throughput optimisation” (Communications Chemistry, 2025)
